Screens (PubChem)
Only some compounds are listed: those with a hit (about 0.98% of all), similar ones and a draw of the others.
FadD28 FP inh = inhibitors of Mycobacterium tuberculosis FadD28 bisubstrate binding; 360,000 tested, 0.22% active; AID 588549; FadD28 bisubstrate probe binding, fluorescence polarization; inhibition, % at 12.5 µM; in the data active = inhibition above about 8.5%, passing the limit was not always enough; inconclusive = no clear call, values can overlap the other calls
Mtb bLac sens = beta-lactam sensitization of Mtb H37Rv; M. tuberculosis H37Rv growth with meropenem, percent inhibition; inhibition, % at 25 µM; 330,000 tested, 0.27% active; call rule not given here;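 note: growth measured after seven days incubation then overnight dye step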
Rv3671c inh = inhibitors of M. tuberculosis serine protease Rv3671c. 320,000 tested, 0.048% active. inhibition, % at 5.96 µM; in the data active = inhibition above about 38%;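 note: extracellular domain of Rv3671c used as enzyme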
PfHsp40 rescue = restores yeast growth despite PfHsp40 toxicity. AID 504582. S. cerevisiae expressing PfHsp40, growth rescue, ATP luminescence. growth rescue, % at 12.5 µM. 340,000 tested, 0.68% active; in the data active = growth rescue above about 28%, passing the limit was not always enough; inconclusive = no clear call, values can overlap the other calls;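 note: yeast W303a lacking pdr1 and pdr3 grown in galactose medium; growth measured after three days at 30 °C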
Yp Topo-I inh = Y. pestis Topo-I inhibition via cleavage products | AID 504884 | 360,000 tested, 0.064% active | activity, % at 10 µM | Y. pestis Topo-I cleavage product accumulation, plate reader; in the data active = activity above about 50%, passing the limit was not always enough; inconclusive = no clear call, values can overlap the other calls
UGM FP inh = inhibitors of M. tuberculosis UDP-galactopyranose mutase | P9WIQ1 | purified UGM, fluorescence polarization probe displacement | inhibition, % at 10 µM | 320,000 tested, 0.06% active; in the data active = inhibition above about 10%, passing the limit was not always enough; inconclusive = no clear call, values can overlap the other calls
Target sequence (P9WIQ1 whole entry, looked up): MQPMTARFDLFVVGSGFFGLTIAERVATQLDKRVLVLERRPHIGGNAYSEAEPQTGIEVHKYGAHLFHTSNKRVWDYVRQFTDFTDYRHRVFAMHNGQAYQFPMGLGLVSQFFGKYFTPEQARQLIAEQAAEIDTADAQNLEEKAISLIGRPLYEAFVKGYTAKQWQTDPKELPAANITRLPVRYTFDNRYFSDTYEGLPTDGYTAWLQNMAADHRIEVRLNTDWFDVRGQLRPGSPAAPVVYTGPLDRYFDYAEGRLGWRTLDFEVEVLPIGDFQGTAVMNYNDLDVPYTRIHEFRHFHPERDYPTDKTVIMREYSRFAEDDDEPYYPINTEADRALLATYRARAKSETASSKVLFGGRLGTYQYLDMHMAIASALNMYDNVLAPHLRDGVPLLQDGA
Each line names hits and unclear results; the compound was inactive in the other large screens.

COC(/C(=N/O)c1ccc(Cl)cc1)c1ccccc1 (configuration not stated)	PfHsp40 rescue 122
COc1cccc(C(C)(O)c2nc(-c3ccc(OC)nc3)cs2)c1 (configuration not stated)	none (no result: Mtb bLac sens, Rv3671c inh, PfHsp40 rescue, UGM FP inh)
N[C@@H]1C[C@H]1c1ccccc1	PfHsp40 rescue 44.4
OCCCn1c(C2CCCN2c2nc(-c3ccc(F)cc3)cs2)nc2cc(C(F)(F)F)ccc21 (configuration not stated)	PfHsp40 rescue 145.2
COc1ccccc1/C=C1\S/C(=N/NC(=O)c2cccc(Br)c2)NC1=O	PfHsp40 rescue 141.8
COc1cc(N2CCCC2)c(OC)cc1/C=C(/C#N)c1ccc(Br)cc1	UGM FP inh 55
O=C(Nc1ccccc1-c1ccccc1)c1ccccc1	none
O=C(NN=Cc1cc(=O)[nH]c(=O)[nH]1)c1ccncc1	PfHsp40 rescue 30 (no result: Mtb bLac sens, Rv3671c inh, UGM FP inh)
COc1ccccc1NS(=O)(=O)c1cc(NC(=O)Nc2ccccc2)ccc1N1CCCCC1	PfHsp40 rescue 45.8
O=[N+]([O-])c1ccc(-c2nc(Cl)c3c(n2)CCCC3)o1	none (no result: Mtb bLac sens, Rv3671c inh, PfHsp40 rescue, UGM FP inh)
COc1ccc(O)c(/C=N/n2c(-c3ccco3)csc2=Nc2cccnc2)c1	none
O=C(CCNS(=O)(=O)c1ccc(Br)s1)NC1CCCC1	Mtb bLac sens inconclusive
CCCNC(=O)c1cc(C2CCCN(C(=O)C3CCCCC3)C2)on1 (configuration not stated)	none (no result: Mtb bLac sens, Rv3671c inh, PfHsp40 rescue, UGM FP inh)
Cc1cc2ncn(/N=C/c3ccc([N+](=O)[O-])s3)c2cc1C	none
N/C(=N\N=C/c1ccc(-c2ccc(O)c(C(=O)O)c2)o1)N[N+](=O)[O-]	FadD28 FP inh 12
CCCNc1nc(-c2cc(C(=O)Nc3ccccc3)on2)cc(C(C)C)n1	PfHsp40 rescue 365
O=C(C=Cc1ccccc1O)c1ccccc1O	none (no result: Mtb bLac sens, Rv3671c inh, UGM FP inh)
c1ccc(Nc2ccccn2)cc1	none
O=C(OCc1cc(=O)n2ccsc2n1)C1(c2ccccc2)CC1	none (no result: Mtb bLac sens, Rv3671c inh, PfHsp40 rescue, UGM FP inh)
O=Nc1c(O)n(Cc2ccc(Cl)c(Cl)c2)c2ccccc12	PfHsp40 rescue 259.3
O=C1OCC/C1=C\NCCCCCCCCN/C=C1\CCOC1=O	none (no result: Mtb bLac sens, Rv3671c inh, PfHsp40 rescue, UGM FP inh)
COc1ccc([N+](=O)[O-])c(S(=O)(=O)c2ccccc2)n1	none (no result: PfHsp40 rescue)
N#CN=CN1CC=C(c2ccc(Cl)cc2)CC1	none (no result: Mtb bLac sens, Rv3671c inh, PfHsp40 rescue, UGM FP inh)
NC(=O)C(Cc1ccccc1)N1C(=O)c2ccccc2C1=O (configuration not stated)	none
CC1=C(C#N)C(=O)NC(=O)/C1=C\c1ccc(-c2cc(C)c(C)cc2[N+](=O)[O-])o1	FadD28 FP inh 14.7 (no result: Mtb bLac sens, Rv3671c inh, UGM FP inh)
Cc1ccccc1Cn1c(C)c(C(=O)N(C)Cc2ccc(F)cc2)sc1=O	none (no result: Mtb bLac sens, Rv3671c inh, PfHsp40 rescue, UGM FP inh)
CCCn1nc(C(=O)Nc2cccc(S(=O)(=O)N3CCOCC3)c2)c2ccccc2c1=O	none (no result: Mtb bLac sens, Rv3671c inh, PfHsp40 rescue, UGM FP inh)
CN1CCN(c2ncnc3c2ncn3[C@H]2CN(Cc3ccc4c(c3)OCO4)C[C@@H](CO)O2)CC1	none (no result: Mtb bLac sens, Rv3671c inh, PfHsp40 rescue, UGM FP inh)
Nc1cccc2nc3ccccc3cc12	none (no result: UGM FP inh)
CC1COc2ccccc2N1S(=O)(=O)c1ccc(Cl)cc1 (configuration not stated)	PfHsp40 rescue 32
O=C1CC(=O)N(Cc2ccco2)C(=S)N1	FadD28 FP inh 29
c1ccc2c(-c3cccc4nccn34)cncc2c1	none (no result: Mtb bLac sens, Rv3671c inh, PfHsp40 rescue, UGM FP inh)
Cc1ccc(Nc2ccc3nonc3c2[N+](=O)[O-])cc1	none
Cc1ccc(-n2c(O)c(/C=N/NC(=O)C3COc4ccccc4O3)c3ccccc3c2=O)cc1 (configuration not stated)	FadD28 FP inh inconclusive, PfHsp40 rescue 205.0
Nc1ccc2ccc3cccc[n+]3c2c1	UGM FP inh 62.5
COc1ccc(S(=O)(=O)NC(=O)C2(C)CCN2C(=O)CCC2CCCC2)cc1OC (configuration not stated)	none (no result: Mtb bLac sens, Rv3671c inh, PfHsp40 rescue, UGM FP inh)
CSc1nc2ccc(NC(=O)c3cccs3)cc2s1	PfHsp40 rescue 158.0
CC(=O)NC1=NN(C(C)=O)C(c2cccs2)S1 (configuration not stated)	PfHsp40 rescue 40
O=C(/C=C/c1ccc([N+](=O)[O-])cc1)c1ccccc(=O)c1O	none (no result: Mtb bLac sens, Rv3671c inh, UGM FP inh)
O=C1c2ccccc2NC(c2ccc(Br)o2)N1O (configuration not stated)	none
Cc1cc(C)nc(NC(=O)CSc2nc3cc(Cl)ccc3s2)n1	PfHsp40 rescue 66
CSC(=S)NN=C(C)c1cccc(C)n1	PfHsp40 rescue 64 (no result: Mtb bLac sens, Rv3671c inh, UGM FP inh)
CC(=O)N[C@H]1C[C@@H]1c1ccccc1	none
CNC(=O)c1cc2c(cn1)[nH]c1ccccc12	PfHsp40 rescue 60
c1ccc(-c2nc(NCc3cccnc3)c3oc4ccccc4c3n2)cc1	PfHsp40 rescue 48
S=C(NCCc1ccccc1)Nc1ncccn1	none (no result: Mtb bLac sens, Rv3671c inh, UGM FP inh)
O=C1N(c2ccc(Cl)cc2)C(c2cccnc2)N2CCCN12 (configuration not stated)	PfHsp40 rescue 287.1
O=C(C=Cc1cccc(O)c1)c1ccccc1O	PfHsp40 rescue 383 (no result: Mtb bLac sens, Rv3671c inh, UGM FP inh)
COc1ccc(Nc2nc(N)c(C(=O)c3ccc(F)cc3)s2)cc1	PfHsp40 rescue 34
Cc1ccc(NC(=O)c2cc(N3C(=O)C=CC3=O)ccc2N2CCOCC2)cc1Cl	PfHsp40 rescue 36
CCCOc1ccc(CSCCNC(=S)Nc2ccccc2)cc1	PfHsp40 rescue 216
Cc1ccc(NC2(c3nnnn3-c3c(C)cccc3C)CCCCC2)cc1	PfHsp40 rescue 66
CN1CCN(c2ccc(C(CC(N)=O)NC(=O)c3ccccc3)cc2[N+](=O)[O-])CC1 (configuration not stated)	PfHsp40 rescue 37.0
N#Cc1c(-c2ccccc2)c(-c2ccccc2)nn(CC(=O)NNC(=O)Nc2ccc(Cl)c(Cl)c2)c1=O	FadD28 FP inh 17
COc1c(CC=C(C)C)c(O)cc2oc(=O)c3c4ccc(O)cc4oc3c12	none (no result: PfHsp40 rescue)
COCCN(Cc1ccco1)C(=O)C1CCCN(c2ncnc3c2nc2n3CCCCC2)C1 (configuration not stated)	none
CC(=O)Nc1ccc(NC(=O)c2ccc(S(=O)(=O)N(C)c3ccccc3)cc2)cc1	PfHsp40 rescue inconclusive
Cc1ccccc1-c1noc(-c2ccc(O)cc2)n1	PfHsp40 rescue 129
O=C(Nc1ccc(-c2cn3ccsc3n2)cc1)C1CC1	none
Cc1ccc(C)c(Sc2ccc(NC(=O)CCN3C(=O)NC4(CCCC4)C3=O)cc2)c1	PfHsp40 rescue 31
O=S1(=O)[C@H]2C[C@@H]3C=C[C@@]2(CN1Cc1cccc(C(F)(F)F)c1)O3	none
CCCCCC(=O)N1C[C@H](n2cc(C3CC3)nn2)[C@@H](O)C[C@@H]1c1ccc(Cl)cc1	none (no result: Mtb bLac sens, Rv3671c inh, PfHsp40 rescue, UGM FP inh)
